PubChem BioAssay (NCATS)
Records with an inconclusive call do not appear. Active and inactive are the calls of the source. Calls come from the whole dose curve; as a rule, active = well fitted curve in the direction sought with a large enough effect; inconclusive = small, poorly fitted or top-dose-only effect, or another doubt; inactive = no such curve, though single readings can be large; an effect the other way counts as inactive or inconclusive.

How the values were obtained:
[1] = qHTS to identify inhibitors of the type 1 interferon - major histocompatibility complex class I in skeletal muscle: primary screen against the NCATS Pharmaceutical Collection (AID 1347407);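 note: luminescence of HiBiT knocked into endogenous HLA-B as interferon-induced MHC class I level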
Outline: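 Compounds […] were added to CRISPR-engineered HLA-B-HiBiT C25cl48 human myoblasts with 4.0 ng/ml IFN-beta. After 24 hrs at 37 C, cells were lysed and HiBiT luminescence measured.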

[2] = qHTS for inhibitors of adenylyl cyclases using a fission yeast platform: a pilot screen against the NCATS LOPAC library (AID 1347410)
Outline: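 GFP from fbp1-GFP reporter, read by Acumen laser cytometry, indicates AC inhibition in fission yeast expressing AC9, GNAS and PDE4D2. Cells grown 18 h in the dark at 30C with compounds, final up to 57 uM.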

[3] = qHTS to identify inhibitors of the type 1 interferon - major histocompatibility complex class I in skeletal muscle: primary screen against the NCATS Mechanism Interrogation Plate v5.0 (MIPE) Libary (AID 1347411); note: nearly all actives have a fitted effect of over 65% in size; note: potency is the fitted concentration of half-maximal effect
Outline: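 HLA-B HiBit myoblasts, dexamethasone-free medium + 4 ng/ml IFN-b, 24 h compound, 11-pt 1:3 from 46 uM final. Readout: Nano-Glo HiBiT lytic luminescence after 10 min lysis, RT.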

[4] = target: Protein phosphatase 1D (Homo sapiens) (UniProt O15297); assay: RapidFire Mass Spectrometry qHTS Assay for Modulators of WT P53-Induced Phosphatase 1 (WIP1) (AID 1347424);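 note: amount of dephosphorylated VEPPL-S-QETFS peptide product formed by WIP1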; note: potency is the fitted concentration of half-maximal effect
Protein phosphatase 1D (Homo sapiens), sequence (O15297 whole entry, looked up): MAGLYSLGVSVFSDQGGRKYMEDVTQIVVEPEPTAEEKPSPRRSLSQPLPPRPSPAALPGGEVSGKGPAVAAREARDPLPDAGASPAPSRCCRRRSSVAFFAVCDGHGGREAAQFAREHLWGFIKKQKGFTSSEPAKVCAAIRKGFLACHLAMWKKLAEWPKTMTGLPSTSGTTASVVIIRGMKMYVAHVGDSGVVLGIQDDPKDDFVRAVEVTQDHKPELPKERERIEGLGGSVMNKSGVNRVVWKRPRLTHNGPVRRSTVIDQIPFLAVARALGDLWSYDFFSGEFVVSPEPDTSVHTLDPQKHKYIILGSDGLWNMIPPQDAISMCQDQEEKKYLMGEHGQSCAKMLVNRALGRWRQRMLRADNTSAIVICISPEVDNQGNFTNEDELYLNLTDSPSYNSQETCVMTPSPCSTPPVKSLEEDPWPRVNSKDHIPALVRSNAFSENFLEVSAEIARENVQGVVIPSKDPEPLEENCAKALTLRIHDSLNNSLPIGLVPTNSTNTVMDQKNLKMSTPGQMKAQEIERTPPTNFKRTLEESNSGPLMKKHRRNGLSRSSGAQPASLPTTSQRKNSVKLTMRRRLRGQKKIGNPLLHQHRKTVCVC
Outline: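 RapidFire mass spectrometry measured dephosphorylated peptide after 5 min room-temperature reaction of 2 uM VEPPL-pS-QETFS with 10 nM WIP1 (50 mM Tris-HCl pH 7.5, 30 mM MgCl2, 0.1 mM EGTA, BSA), following 1 hr compound preincubation; 1 uM isotope-labelled product standard.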

[5] = Validation qHTS assay for inhibitors of Activation Induced Cytidine Deaminase (AID): UDG Counterscreen signal (AID 1347427)
Outline: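 Fluorescence at 560 nm excitation, 665 nm emission reports UDG signal after 250 mM NaOH (2x) addition and 30 min. Enzymes (AID 1 uM, UDG 2 U/mL, at 4/3x) preincubated 10 min with compound, then 4 h with 4x 250 nM DJC20/DJC23 substrate at room temperature.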

[6] = target: Single-stranded DNA cytosine deaminase (Homo sapiens) (UniProt Q9GZX7); assay: Validation qHTS assay for inhibitors of Activation Induced Cytidine Deaminase (AID): AID signal (AID 1347429); note: potency is the fitted concentration of half-maximal effect
Single-stranded DNA cytosine deaminase (Homo sapiens), sequence (Q9GZX7 whole entry, looked up): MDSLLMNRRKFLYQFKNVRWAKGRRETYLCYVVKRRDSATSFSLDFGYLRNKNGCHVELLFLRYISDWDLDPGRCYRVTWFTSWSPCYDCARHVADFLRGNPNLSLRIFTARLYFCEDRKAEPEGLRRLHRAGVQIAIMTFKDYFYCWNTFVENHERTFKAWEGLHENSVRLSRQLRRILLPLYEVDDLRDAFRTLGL
Outline: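 AID+UDG coupled FRET deamination; cpds up to 114 uM final; DJC20/DJC23 substrate, 4 hr RT; NaOH stop, 30 min RT; read Ex 540/Em 590.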

[7] = Primary qHTS for inhibitors of La Crosse Virus (LACV) - induced cell death in SH-SY5Y cells (AID 1508616);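 note: top concentration of the series differs between compounds; higher means more rescue of cells from virus-induced death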
Outline: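 Cytopathicity rescue screen: compounds pinned onto SH-SY5Y cells, which are then infected with LACV (MOI 0.01) and held 6 days at 37C. Percent activity is scaled between infected DMSO control and uninfected DMSO control.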

[8] = target: Protein phosphatase 1D (Homo sapiens) (UniProt O15297); assay: Rhodamine-PBP qHTS Assay for Modulators of WT P53-Induced Phosphatase 1 (WIP1) (AID 1347425)
Outline: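 5 nM WIP1 + 10 uM Rh-PBP, 50 mM Tris pH 7.5, 30 mM MgCl2, 1 mM TCEP, 0.1 mM EGTA, BSA; cpds pinned, 1 hr RT; + 10 uM phosphopeptide; fluorescence 1-min reads x 11 min; delta = f1 - f0.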

Measured: Potency

O=c1c(O)c(-c2ccc(O)c(O)c2)oc2cc(O)cc(O)c12
inactive: [1] | [2] | [3] | [4] | [5] | [6] | [7]

NC(CO)C(=O)NNCc1ccc(O)c(O)c1O (stereo unspecified)
inactive: [1] | [2] | [3] | [4] | [8] | [5] | [6] | [7]

CNCCCC12CCC(c3ccccc31)c1ccccc12
inactive: [1] | [2] | [3] | [4] | [8] | [5] | [6] | [7]

NC(=O)OCC(COC(N)=O)c1ccccc1
inactive: [1] | [2] | [3] | [4] | [8] | [5] | [6]

NS(=O)(=O)c1cc2c(cc1Cl)NCNS2(=O)=O
inactive: [1] | [2] | [3] | [4] | [8] | [5] | [6] | [7]

CN1CCN(C2=Nc3cc(Cl)ccc3Nc3ccccc32)CC1
inactive: [1] | [2] | [3] | [4] | [8] | [5] | [6]

O=C(c1ccc(OCCN2CCCCC2)cc1)c1c(-c2ccc(O)cc2)sc2cc(O)ccc12
inactive: [1] | [2] | [3] | [4] | [8] | [5] | [6]

C[C@](N)(Cc1ccc(O)c(O)c1)C(=O)O
inactive: [1] | [2] | [3] | [5] | [6]

COc1nc(C)nc(Cl)c1NC1=NCCN1
inactive: [1] | [2] | [3] | [4] | [8] | [5] | [6]

Cc1cnc(C(=O)NCCc2ccc(S(=O)(=O)NC(=O)NC3CCCCC3)cc2)cn1
inactive: [1] | [2] | [3] | [4] | [8] | [5] | [6]

COC(=O)Nc1nc2ccc(C(=O)c3cccs3)cc2[nH]1
inactive: [1] | [2] | [4] | [8] | [5] | [6]

CC1COc2c(N3CCN(C)CC3)c(F)cc3c(=O)c(C(=O)O)cn1c23 (stereo unspecified)
inactive: [1] | [2] | [3] | [4] | [8] | [7]

O=C1N(c2ccccc2)c2ccccc2C1(Cc1ccncc1)Cc1ccncc1
inactive: [1] | [2] | [3] | [4] | [8] | [5] | [6] | [7]

CC(C)(C)C(=O)Oc1ccc(S(=O)(=O)Nc2ccccc2C(=O)NCC(=O)O)cc1
inactive: [1] | [2] | [3] | [4] | [8]

COc1ccccc1N1CCN(CC(O)COc2cccc3ccccc23)CC1 (stereo unspecified)
inactive: [1] | [2] | [3] | [4] | [8] | [5] | [6]

Nc1c2c(nc3ccccc13)CCCC2
inactive: [1] | [2] | [3] | [4] | [8] | [5] | [6]

CN1CCC(=C2c3ccccc3C=Cc3ccccc32)CC1
inactive: [1] | [2] | [3] | [4] | [8] | [5] | [6]

Cc1cc(C(C)(C)C)cc(C)c1CC1=NCCN1
inactive: [1] | [2] | [3] | [4] | [8] | [5] | [6] | [7]

NCCc1cnc[nH]1
inactive: [1] | [2] | [3] | [4] | [8] | [5] | [6] | [7]

CC#C[C@]1(O)CC[C@H]2[C@@H]3CCC4=CC(=O)CCC4=C3[C@@H](c3ccc(N(C)C)cc3)C[C@@]21C
inactive: [1] | [2] | [3] | [4] | [8] | [5] | [6]

CC(C)NCC(O)COc1ccc(CCOCC2CC2)cc1 (stereo unspecified)
inactive: [1] | [2] | [3] | [4] | [8] | [5] | [6] | [7]

Cc1ccc(C(=O)Nc2ccc(S(=O)(=O)O)c3cc(S(=O)(=O)O)cc(S(=O)(=O)O)c23)cc1NC(=O)c1cccc(NC(=O)Nc2cccc(C(=O)Nc3cc(C(=O)Nc4ccc(S(=O)(=O)O)c5cc(S(=O)(=O)O)cc(S(=O)(=O)O)c45)ccc3C)c2)c1
inactive: [1] | [2] | [3] | [5] | [7]
active: [4] 3.98 µM | [6] 11.2 µM

COc1ccc(C2CNC(=O)C2)cc1OC1CCCC1 (stereo unspecified)
inactive: [1] | [2] | [3] | [4] | [8] | [5] | [6]

CC(C)NCC(O)c1ccc(O)c(O)c1 (stereo unspecified)
inactive: [1] | [2] | [3] | [4] | [8] | [5] | [6]

CC(COc1ccccc1)N(CCCl)Cc1ccccc1 (stereo unspecified)
inactive: [1] | [3] | [4] | [8] | [5] | [6] | [7]

O=c1c(-c2ccc(O)cc2)coc2cc(O)cc(O)c12
active: [3] 9.51 µM
inactive: [2] | [4] | [8] | [5] | [6] | [7]

CCC1(c2ccccc2)C(=O)NCNC1=O
inactive: [4] | [8] | [7]

O=C(C1CCCCC1)N1CC(=O)N2CCc3ccccc3C2C1 (stereo unspecified)
inactive: [4] | [8]

O=C1Cc2cc(CCN3CCN(c4nsc5ccccc45)CC3)c(Cl)cc2N1
inactive: [1] | [2] | [4] | [8] | [5] | [6] | [7]

COc1ccccc1OCCNCC(O)COc1cccc2[nH]c3ccccc3c12 (stereo unspecified)
inactive: [1] | [2] | [4] | [8] | [5] | [6] | [7]

O=C(CCCN1CCC(O)(c2ccc(Cl)cc2)CC1)c1ccc(F)cc1
inactive: [1] | [2] | [4] | [8] | [5] | [6] | [7]

CC(CCc1ccc(O)cc1)NCCc1ccc(O)c(O)c1 (stereo unspecified)
inactive: [1] | [2] | [4] | [8] | [5] | [6] | [7]

CS(=O)(=O)Nc1ccc([N+](=O)[O-])cc1Oc1ccccc1
inactive: [1] | [2] | [4] | [8] | [5] | [6]

Clc1ccccc1C(c1ccccc1)(c1ccccc1)n1ccnc1
inactive: [2] | [4] | [8] | [5] | [6] | [7]

Cn1c(=O)c2[nH]cnc2n(C)c1=O
inactive: [4] | [8]

CC(C)C(=O)Nc1ccc([N+](=O)[O-])c(C(F)(F)F)c1
inactive: [2] | [3] | [4] | [8] | [5] | [6]

OCCN1CCN(CCCN2c3ccccc3Sc3ccc(C(F)(F)F)cc32)CC1
inactive: [1] | [2] | [4] | [8] | [5] | [6] | [7]

COc1cc2nc(N3CCN(C(=O)C4COc5ccccc5O4)CC3)nc(N)c2cc1OC (stereo unspecified)
inactive: [2] | [4] | [8] | [5] | [6]

CN1CCN2c3ccccc3Cc3ccccc3C2C1 (stereo unspecified)
inactive: [1] | [2] | [4] | [8] | [5] | [6] | [7]

CCc1cccc2c3c([nH]c12)C(CC)(CC(=O)O)OCC3 (stereo unspecified)
inactive: [1] | [2] | [4] | [8] | [5] | [6] | [7]

CS(=O)(=O)CCNCc1ccc(-c2ccc3ncnc(Nc4ccc(OCc5cccc(F)c5)c(Cl)c4)c3c2)o1
inactive: [4] | [8]
active: [3] 33 µM

CC(C)Cc1ccc(C(C)C(=O)O)cc1 (stereo unspecified)
inactive: [2] | [4] | [8]

COc1cc2nc(N3CCN(C(=O)c4ccco4)CC3)nc(N)c2cc1OC
inactive: [2] | [4] | [8]

CN(CCOc1ccc(NS(C)(=O)=O)cc1)CCc1ccc(NS(C)(=O)=O)cc1
inactive: [2] | [4] | [8]

COc1cc2c(c(OC)c1OC)-c1ccc(OC)c(=O)cc1[C@@H](NC(C)=O)CC2
inactive: [1] | [2] | [4] | [8] | [5] | [6] | [7]

C[C@@H]1CC(=O)NN=C1c1ccc(NN=C(C#N)C#N)cc1
inactive: [1] | [4] | [7]
active: [3] 18.6 µM

CN(C)C(=N)N=C(N)N
inactive: [1] | [4] | [8]

Clc1ccc2c(c1)C(N1CCNCC1)=Nc1ccccc1O2
inactive: [1] | [2] | [4] | [8] | [5] | [6] | [7]

CN1C2CCC1CC(OC(=O)C(CO)c1ccccc1)C2 (stereo unspecified)
inactive: [2] | [7]

CC1(C)O[C@H]2CC(=O)OC[C@]23[C@H]2CC[C@@]4(C)[C@H](c5ccoc5)OC(=O)[C@H]5O[C@]54[C@]2(C)C(=O)C[C@@H]13
inactive: [1] | [4] | [8]

COc1cc2nc(N(C)CCCNC(=O)C3CCCO3)nc(N)c2cc1OC (stereo unspecified)
inactive: [1] | [2] | [4] | [8] | [5] | [6] | [7]

Cn1c(=O)c2c(ncn2C)n(C)c1=O
inactive: [4] | [8] | [5] | [6] | [7]

COc1ccc(CCN(C)CCCC(C#N)(c2ccc(OC)c(OC)c2)C(C)C)cc1OC (stereo unspecified)
inactive: [2] | [4] | [8]

Fc1ccc([C@@H]2CCNC[C@H]2COc2ccc3c(c2)OCO3)cc1
inactive: [1] | [2] | [4] | [8] | [5] | [6] | [7]

Cc1cn([C@H]2C[C@H](N=[N+]=[N-])[C@@H](CO)O2)c(=O)[nH]c1=O
inactive: [4] | [8]

CCCCc1oc2ccccc2c1C(=O)c1cc(I)c(OCCN(CC)CC)c(I)c1
inactive: [1] | [2] | [4] | [8] | [5] | [6] | [7]

Cc1ccccc1N1C(=O)c2cc(S(N)(=O)=O)c(Cl)cc2NC1C (stereo unspecified)
inactive: [1] | [3] | [4] | [8] | [5] | [6] | [7]

CC1(CN2CCC(n3c(=O)[nH]c4ccccc43)CC2)OCc2ccccc2-n2cccc21 (stereo unspecified)
inactive: [1] | [3] | [4] | [8] | [7]

COc1ccc2c(c1)c(CC(=O)O)c(C)n2C(=O)c1ccc(Cl)cc1
inactive: [5] | [6] | [7]
